Values without a mark were called inactive. The call rests on the fitted dose curve; in most records, active means well fitted inhibition curve with a large enough effect; inconclusive means small, poorly fitted or top-dose-only effect; inactive means no such curve, though single readings can be large or run the other way.
Experiment: qHTS assay for measurement of the activity of small molecule inhibitors on Zika virus induced Caspase-3 activity in human astrocytoma cells (AID 1224859);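 further: plate controls were ZIKV-infected untreated cells for no effect and uninfected cells for full effect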
Details: SNB-19 ZIKV-induced caspase-3/7, luminescence, 6 h; series mostly up to 45.7 µM; activity change, negative = inhibition: at the top concentration
Description: National Center for Advancing Translational Sciences [NCATS]
Johns Hopkins University School of Medicine
Increase in the Caspase-3 activity indicates an activation of apoptosis cell death pathway caused by Zika virus infection in certain types of neuronal cells including human neural progenitor cells (hNPCs), astrocytes, and astrocytoma cell line (SNB-19). This cell-based caspase-3 activity assay measures the increased caspase-3 activity in the astrocytoma cell line (SNB-19) after a 6-hour Zika virus infection with a luminescence readout. A decrease in the luminescence signal in this assay by small molecule treatment indicates an inhibitory effect of that small molecule on the Zika virus induced caspase-3 activity that may correlate with its effect on reduction of Zika virus caused cell death.
The medium for SNB-19 cells is composed of RPMI 1640 (ATCC, Cat.# 30-2001), 10% fetal bovine serum (FBS) (GE healthcare Life Sciences, Cat.# SH30071.03), and 1% Pen/Strep (Gibco, Cat.# 15140-122). A Caspase-Glo 3/7 assay kit (catalog number G8092; Promega, Madison, WI) was used to detect caspase-3 activity induced by Zika virus infection in human cells. The reagent mixture was reconstituted as described in the protocol from the manufacturer. Polystyrene tissue culture treated and PDL coated white plates were obtained from Greiner Bio-One (Monroe, NC). Cells were seeded in 384- or 1536-well assay plates and cultured at 37 C with 5% CO2 for 16 to 20 hours. The typical cell seeding density in the 1536-well plate assay is 250 cells/well in 3ul medium for SNB-19 cells in tissue culture treated plates. Compounds were added to cells and incubated for one hour before addition of ZIKV solution to cells (2 FFU/cell). After incubation at 37 C with 5% CO2 for 6 hours, the reagent mixture of Caspase-Glo 3/7 assay kit was added to each well, followed by incubation at room temperature for 30 minutes. The luminescence intensity of the assay plates was measured using a ViewLux plate reader (PerkinElmer). Data were normalized by using the cell-containing wells without ZIKV as a negative control (0% induction of caspase 3/7 activity) and wells containing ZIKV infected cells (Caspase-3 activity induced) as a positive control (100% induction of caspase 3 activity). The percentage inhibitions of the increased Caspase-3 activity by small molecule inhibitors were then calculated.

In order of falling “activity change, negative = inhibition” value:
1. C=C1C(=O)O[C@@H]2[C@H]3O[C@]3(C)CCC=C(C)CC[C@@H]12  170%
2. Cn1cc(C(=O)OCC2CCN(CCNS(C)(=O)=O)CC2)c2ccccc21  10.8%
3. O=c1oc(Cl)c(Cl)c2ccccc12  8.38%
4. Cc1cccc(C(=O)NCN2CCN(c3ccccc3C#N)CC2)c1  8.37%
5. Cc1cc2c(cc1Cl)N(C(=O)Nc1ccnc3ccccc13)CC2  7.26%
6. N[C@H](C(=O)O)[C@H](Cc1ccccc1)C(=O)O  6.8%
7. COCc1nc2c([nH]1)c(=O)n(C)c(=O)n2CC(C)C  5.47%
8. Nc1ccc(CCNc2ncnc3c2ncn3C2OC(CO)C(O)C2O)cc1 (stereo not given)  5.39%
9. Brc1c(Br)c(Br)c2[nH]cnc2c1Br  4.76%
10. CC(=O)N[C@@H](Cc1c[nH]c2ccccc12)C(=O)OCc1cc(C(F)(F)F)cc(C(F)(F)F)c1  3.97%
11. CNc1ncnc2c1ncn2[C@H]1C[C@H](OP(=O)(O)O)[C@@H](COP(=O)(O)O)O1  3.75%
12. Cn1ccnc1  3.34%
13. O=c1ccc2c(OCCCCc3ccccc3)c3ccoc3cc2o1  2.68%
14. CCCCCCN(CCCCCC)C(=O)Cc1c(-c2ccc(F)cc2)[nH]c2ccccc12  2.24%
15. Nc1ccc(N2C(=O)c3ccccc3C2=O)c(Cl)c1  2.04%
16. NC1CONC1=O (stereo not given)  1.82%
17. COc1cc(N)c(Cl)cc1C(=O)OCCN1CCCCC1  1.78%
18. O=c1onc2n1-c1cc(Br)ccc1OC2  1.33%
19. c1ccc(CN2CCC3(CCCc4ccccc43)CC2)cc1  1.23%
20. O=c1[nH]c(=S)[nH]c(-c2ccccc2)c1Cc1c(O)ccc2ccccc12  0.172%
21. COc1ccc2c(c1)c(CC(=O)O)c(C)n2Cc1ccc(Cl)cc1  -0.339%
22. Cn1c(=O)c2[nH]c(C3CCCC3)nc2n(C)c1=O  -1.85%
23. Cc1ccc([N+](=O)[O-])cc1S(=O)(=O)N(C)C  -2.11%
24. C[C@]12C=CC(=O)C=C1CC[C@@H]1C2=CC[C@]2(C)[C@@H](C(=O)CN3CCN(c4cc(N5CCCC5)nc(N5CCCC5)n4)CC3)CC[C@@H]12  -2.12%
25. CC(C)NC[C@H](O)COc1cccc2ccccc12  -2.13%
26. CN[C@H](CC(=O)O)C(=O)O  -2.66%
27. N[C@@H](CS(=O)O)C(=O)O  -3.04%
28. COc1cc(/C=C(\C#N)C(=O)Nc2nnc(C(F)(F)F)s2)ccc1OCc1ccc(C(F)(F)F)cc1C(F)(F)F  -3.15%
29. COc1cccc(OC)c1OCCNCC1CSc2ccccc2O1 (stereo not given)  -3.52%
30. N=C(N)SCCc1cnc[nH]1  -6.42%
31. NC1CCN(O)C1=O (stereo not given)  -7.68%
32. COc1ccccc1N1CCN(CCCNc2c(C)c(=O)n(C)c(=O)n2C)CC1  -8.11%
33. Cc1nc2n(c(=O)c1CCN1CCC(c3noc4cc(F)ccc34)CC1)CCCC2O (stereo not given)  -8.63%
34. Cn1c(=O)[nH]c2ncn(C)c2c1=O  -8.8%
35. CN(CC[C@@H](Oc1ccc(C(F)(F)F)cc1)c1ccccc1)CC(=O)O  -10.3%
36. Cc1cc(Cn2cnc3c2C[C@@H](C(=O)O)N(C(=O)C(c2ccccc2)c2ccccc2)C3)ccc1N  -15.3%
37. NC(N)=N[C@@H](CCC(=O)O)C(=O)O  -15.7%
38. C[C@@H](NCCc1ccc(O)cc1)[C@@H](O)c1ccc(O)cc1  -17.6%
39. O=C(c1ccc2c(c1)OCCO2)N1CCCCC1  -18%
40. CC[N+](CC)(CC)CC(=O)Nc1c(C)cccc1C  -19%
